HTT aggregate: qHTS Multiplex Assay to Identify Dual Action Probes in a Cell Model of Huntington: Aggregate Formation (GFP); AID 1688, 2009; 220,000 compounds, 1.1% hits; Potency, µM (highest dose often 46.1 µM), actives largely listed as inhibitors; PC12 HttQ103-GFP aggregates, Acumen cytometry, 40 h; note: nearly all actives have a fitted effect of over 60% in size
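PC12 cells stably carrying ecdysone-inducible HTT exon 1 Q103–GFP were induced with tebufenozide (100 nM final) and treated with library compounds in titration. GFP aggregates in lysates were counted by laser scanning cytometry.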
HTT cytoprotect: qHTS Multiplex Assay to Identify Dual Action Probes in a Cell Model of Huntington: Cytoprotection (ATP); Potency, µM (top dose mostly 56.4 µM), actives largely listed as activators; PC12 HTT-Q103 induced, cytoprotection, ATP luminescence, 40 h; 230,000 compounds, 0.14% hits; note: nearly all actives have a fitted effect of over 45% in size
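Cells were plated at 1500 per well in phenol red-free DMEM with 5% equine and 5% calf serum. Tebufenozide (100 nM final) and compounds were added, then ATPlite reagent, and luminescence was read.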
ATXN2 expr inh: Primary qHTS for Inhibitors of ATXN expression; HEK-293 ATXN2-luciferase reporter, luminescence, 24 h; 360,000 compounds, 0.72% hits; Potency, µM (doses to about 57 µM), usual class: inhibitors; note: nearly all actives have a fitted effect of over 55% in size
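ATXN2-luciferase reporter cells (luciferase flanked by upstream and downstream ATXN2 gene portions) were treated 24 h at 37 °C with compounds at up to 57 uM. SteadyGlo luminescence gave expression; GF-AFC fluorescence gave viability.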
TGFb SMAD3 inh: qHTS for Inhibitors of TGF-b | AID 588855, 2011 | 410,000 compounds, 1.2% hits | Potency, µM (doses to about 46.1 µM), usual class: inhibitors | HepG2 CAGA-GFP TGF-b/SMAD3 reporter, GFP fluorescence, 18 h; TGF-beta stimulated, 500 pg/mL final; note: nearly all actives have a fitted effect of over 65% in size
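First, reporter cells (HEPG2 CAGA-GFP) rested 2 h at 37 degrees C. Next, compounds were pinned in and TGF-beta added to 500 pg/mL final. After 18 h, GFP was imaged per cell and summed per well.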
ATXN viability: Viability Counterscreen for Primary qHTS for Inhibitors of ATXN expression; S2 cells (HEK-293 line with an ATXN2-luciferase reporter) viability, CellTiter-Fluor protease fluorescence, 24 h; 400,000 compounds, 0.49% hits; Potency, µM (series often up to 56.7 µM), usual class: cytotoxic; AID 651635, 2014; note: nearly all actives have a fitted effect of over 40% in size
HepG2 viability: qHTS for Inhibitors of TGF-b: Cytotox Counterscreen; Potency, µM (doses to about 46.1 µM), most hits filed as cytotoxic; HepG2 CAGA-GFP viability, ATP luminescence, 18 h; 410,000 compounds, 0.76% hits
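CellTiter-Glo luminescence gave cytotoxicity after 18 hours at 37 degrees C. The cells were HepG2 CAGA-GFP in 1% FBS DMEM, stimulated with 500 pg/mL TGF-beta after compound addition. %Activity was normalised to no-cell wells (complete cell-killing) and DMSO (no toxicity), and curves were fitted and classified.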
A number is an active result; n = inactive; u = inconclusive; x = no result shown; ! = repeats disagree; [ ] = another dose, or the depositor's remark. In the library only some 2.8% were active in any assay of this set; here they are far more common. Calls come from the whole dose curve; as a rule, active = well fitted curve in the direction sought with a large enough effect; inconclusive = small, poorly fitted or top-dose-only effect, or another doubt; inactive = no such curve, though single readings can be large; an effect the other way counts as inactive or inconclusive.

SMILES	HTT aggregate	HTT cytoprotect	ATXN2 expr inh	TGFb SMAD3 inh	ATXN viability	HepG2 viability
Cc1c(C(=O)NCC2CC2)sc2ncnc(NCCN3CCCCC3)c12	x	x	x	x	n	x
CCN(CC)C(=O)COc1ccc(-c2nnc(N3CCCCC3)c3ccccc23)cc1	n	n[0.074 µM]	n	n	n	n
O=C(NCc1ccccc1)c1nc[nH]c1C(=O)N1CCN(c2ccccc2)CC1	x	x	n	n	n	n
COc1cc(/C=C(\C#N)C(=O)NC2CCCCC2C)ccc1OS(=O)(=O)c1ccc(C)cc1 (stereo unspecified)	u	n[10 µM]	n	20µM	n	n
O=C(c1ccc(Cl)cc1)c1coc2ccc(O)cc12	0.631µM	n	n	n	n	n
O=C(Nc1cnn(Cc2ccc(F)cc2)c1)c1cnccn1	n	n[10 µM]	n	n	n	n
CC(C)N(C(=O)[C@H]1C[C@H](CC(=O)NCc2cccc(C(F)(F)F)c2)C(=O)N2CCc3c([nH]c4cc(CCC(=O)N(C)C)ccc34)[C@]12C)C(C)C	x	x	u	u	16µM	n
CCC(C)NC(=O)c1ccccc1NC(=O)c1ccc(CSc2ccccc2)cc1 (stereo unspecified)	n	n[10 µM]	n	u	n	16µM
COc1ccc(-n2cnc3cc([N+](=O)[O-])ccc32)cc1	x	x	n[11.3 µM]	n	n	n
O=c1n(Cc2cc3c(cc2Cl)OCO3)c(=O)n2n1CC[C@H]1/C(=N\OCc3ccccc3)[C@H]3O[C@@H]3[C@@H](O)[C@@H]12	x	n[10 µM]	x	x	x	x
O=C(CCN1C(=O)c2ccccc2C1=O)Oc1ccc2ccccc2c1	n	n	n	n	n	n
CCCCCCOc1ccc(/C=C/C(=O)Nc2sc3c(c2C(=O)OC)CCC3)cc1OC	x	x	u	7.9µM	14µM	n
CCc1c2c(nc3ccc4c(c13)OCCO4)-c1nc3ccccc3c(=O)n1C2	x	x	x	n	x	n
OCCN(CCO)c1ncnc2nc[nH]c12	x	n[10 µM]	x	x	x	x
C=C(C)COc1ccc2c(C)c(CC(=O)OC)c(=O)oc2c1C	11µM	n[10 µM]	n	n	n	n
O=C(N[C@H]1CCC(=O)N(CCSc2ccc(Br)cc2)CC1)OCc1ccccc1	x	x	u	7.1µM	28µM	n
CC1=C(\C=C/C(C)=C/C=C\C(C)=C\C(=O)Nc2ccc(O)cc2)C(C)(C)CCC1	x	n[1.9 µM]	x	x	x	x
O=C(N/N=C/c1cc(Br)cc(Cl)c1O)c1ccc2c(c1)OCO2	x	x	13µM	u	n	n
O=C(NCCN1CCOCC1)C1(C(F)(F)F)C/C(=C/CCO)CCCO1 (stereo unspecified)	x	x	x	n	x	n
O=C(Nc1ccc(N2CCOCC2)c(F)c1)c1ccncc1	2.2µM	n	n	n	n	n
O=S(=O)(c1ccccc1C(F)(F)F)N1CCN(c2nc(-c3ccccc3)nc3ccccc23)CC1	x	x	x	n	x	n
CCCc1cc(=O)n2[nH]c(C)c(-c3ccccc3)c2n1	n	n[0.074 µM]	n	n	n	n
COc1ccc2[nH]cc(CCNc3ncncc3-c3ccccc3C)c2c1	x	n	x	x	x	x
Cc1cccc(Cn2cccc2CNS(=O)(=O)c2ccc(Br)cc2)c1	x	x	u	16µM	u	n
O=S(=O)(NCc1ccncc1)c1ccc(Br)s1	2.5µM	n[0.074 µM]	n	u	n	n
SMILES	HTT aggregate	HTT cytoprotect	ATXN2 expr inh	TGFb SMAD3 inh	ATXN viability	HepG2 viability
COc1cc2nc(-c3ccc(N4CCN(C)CC4)cc3)nc(NCCN3CCOCC3)c2cc1OC	x	x	0.385µM	x	x	x
N#CCCn1cc(CNCc2cccnc2)c(-c2ccccc2)n1	x	x	x	n	x	n
COc1cc(/C=N/NC(=O)c2c(-c3c(Cl)cccc3Cl)noc2C)ccc1OCC(N)=O	x	x	n	n	n	n
N#CC(C#N)=NNc1ccc2cn[nH]c2c1	x	n[10 µM]	u	u	16µM	n
CCc1cccc(C)c1NC(=O)c1ccoc1C	n	n	n	n	n	n
Cc1cccc(C(=O)Nc2cccc(C(=O)N/N=C/c3ccncc3)c2)c1	n	n[10 µM]	n	n	n	n
COc1ccc(-c2n[nH]c(C)c2-c2cnn(-c3ccccc3)c2)c(O)c1C	n	n	u	13µM	n	n
O=S1(=O)CCO[C@H]2CCCC[C@@H]2N1Cc1ccccc1	x	x	x	n	x	n
CC1(C)CC(=O)C2=C(C1)N(Cc1ccco1)C(=O)C2(NC(=O)C1CCCCC1)C(F)(F)F (stereo unspecified)	5.6µM	n	n	n	n	n
O=C(CN1C2=NCCCN2c2ccccc21)c1cccc(Br)c1	4µM	n[10 µM]	n	u	u	n
CC(=O)Nc1ccn(C2COC(COC(=O)c3ccccc3)O2)c(=O)n1 (stereo unspecified)	x	x	u	x	n	x
O=C(NC1CCCCC1)C(c1ccc(F)cc1)N(Cc1ccco1)C(=O)CN1C(=O)c2ccccc2S1(=O)=O (stereo unspecified)	22µM	n[10 µM]	n	n	n	n
Cc1ccc(/C=C2\SC(=S)N(CCCC(=O)Nc3cccnc3)C2=O)cc1	x	x	3.5µM	n	u	n
CCCCN(C)C(=O)Cn1ncc2c([nH]c3ccc(C)cc32)c1=O	x	x	n	n	n	n
CC(C)(C)OC(=O)NS(=O)(=O)Nc1ccccc1Br	x	x	x	n	x	n
CCC(C)NC(=O)c1ccc2nc(-c3cccs3)c(-c3cccs3)nc2c1 (stereo unspecified)	x	x	x	n	x	n
Cc1ccc(CNC(=O)c2c[nH]c3ccc(S(=O)(=O)Nc4ccc(C(C)C)cc4)cc3c2=O)cc1	x	x	x	u	x	11.2µM
CCCN(CCC)c1ncnc2nc[nH]c12	7.9µM	n	n	u	n	n
Cc1cc(/C=C/c2ccnc3ccccc23)ccc1N	x	x	x	u	x	n
CC1=C(/C=C/C(C)=C/C=C/C(C)=C/CO)C(C)(C)CCC1	n	10µM!	n	n	n	n
CC1(C)OC(=O)C2(Cc3cc(C(F)(F)F)ccc3N3CCCCC32)C(=O)O1 (stereo unspecified)	x	x	x	n	x	n
CCCCC(=O)OCC(=O)[C@H]1[C@H](C)C[C@H]2[C@@H]3C[C@H](F)C4=CC(=O)C=C[C@]4(C)[C@@]3(F)[C@@H](O)C[C@@]21C	x	x	n	x	n	x
COCCOC(=O)N1CCN(/[N+]([O-])=N/Oc2ccc([N+](=O)[O-])cc2[N+](=O)[O-])CC1	x	x	x	u	x	n
O=C1C=CC(=O)N1c1cccc(-c2ccccc2)c1	u	n[10 µM]	n	11µM	u	n
N#CC(=C1C=C(Br)C(=NO)C=C1Cl)c1ccc(Cl)cc1	x	x	x	n	u	n
CCCCN(CCCC)C(C(N)=O)c1ccc(OC)cc1 (stereo unspecified)	x	x	n	x	n	x
